The supplement of paper PMC4466140

Target: AgAbp1
Experiment: SPOT peptide array binding signal intensity (averaged, normalized) (arbitrary units (background-subtracted, floor 0; scale differs between SH3 domains)); higher = stronger binding of the SH3 domain to the peptide
Method in brief: (§1)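 Spot intensities were captured after detection with anti-GST antibody, an HRP-linked anti-mouse secondary and luminol, and quantified with Genespotter. The probes were GST-fused SH3 domains from four yeast species, produced in E. coli BL21(DE3), purified on glutathione Sepharose and incubated at 10 μg/ml overnight at 4°C on cellulose-bound synthetic 15-mer peptides with cysteines replaced by serines. Binding signal is the normalized, background-subtracted spot intensity averaged over replicates, and its arbitrary units differ between domains.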

Binder | SPOT peptide array binding signal intensity
KRNRLKILLPFLEQS | 7

Target: AgBbc1
Experiment: as above
Method in brief: as §1

Binder | SPOT peptide array binding signal intensity
KRNRLKILLPFLEQS | 1.75

Target: AgBem1-D1
Experiment: as above
Method in brief: as §1

Binder | SPOT peptide array binding signal intensity
KRNRLKILLPFLEQS | 102

Target: AgBzz1-D1
Experiment: as above
Method in brief: as §1

Binder | SPOT peptide array binding signal intensity
KRNRLKILLPFLEQS | 9

Target: AgBzz1-D2
Experiment: as above
Method in brief: as §1

Binder | SPOT peptide array binding signal intensity
KRNRLKILLPFLEQS | 41

Target: AgCyk3
Experiment: as above
Method in brief: as §1

Binder | SPOT peptide array binding signal intensity
KRNRLKILLPFLEQS | 0.5

Target: AgFus1
Experiment: as above
Method in brief: as §1

Binder | SPOT peptide array binding signal intensity
KRNRLKILLPFLEQS | 1340

Target: AgHof1
Experiment: as above
Method in brief: as §1

Binder | SPOT peptide array binding signal intensity
KRNRLKILLPFLEQS | 30.5

Target: AgHse1
Experiment: as above
Method in brief: as §1

Binder | SPOT peptide array binding signal intensity
KRNRLKILLPFLEQS | 1380

Target: AgLsb1
Experiment: as above
Method in brief: as §1

Binder | SPOT peptide array binding signal intensity
KRNRLKILLPFLEQS | 3.5

Target: AgLsb4
Experiment: as above
Method in brief: as §1

Binder | SPOT peptide array binding signal intensity
KRNRLKILLPFLEQS | 126

Target: AgMyo5
Experiment: as above
Method in brief: as §1

Binder | SPOT peptide array binding signal intensity
KRNRLKILLPFLEQS | 0.5

Target: AgNbp2
Experiment: as above
Method in brief: as §1

Binder | SPOT peptide array binding signal intensity
KRNRLKILLPFLEQS | 102

Target: AgRvs167
Experiment: as above
Method in brief: as §1

Binder | SPOT peptide array binding signal intensity
KRNRLKILLPFLEQS | 2.33

Target: AgSho1
Experiment: as above
Method in brief: as §1

Binder | SPOT peptide array binding signal intensity
KRNRLKILLPFLEQS | 200

Target: AgSla1-D1-D2
Experiment: as above
Method in brief: as §1

Binder | SPOT peptide array binding signal intensity
KRNRLKILLPFLEQS | 49.5

Target: AgSla1-D3
Experiment: as above
Method in brief: as §1

Binder | SPOT peptide array binding signal intensity
KRNRLKILLPFLEQS | 12.5

Target: CaAbp1-D1
Experiment: as above
Method in brief: as §1

Binder | SPOT peptide array binding signal intensity
KRNRLKILLPFLEQS | 342

Target: CaAbp1-D2
Experiment: as above
Method in brief: as §1

Binder | SPOT peptide array binding signal intensity
KRNRLKILLPFLEQS | 154

Target: CaBbc1
Experiment: as above
Method in brief: as §1

Binder | SPOT peptide array binding signal intensity
KRNRLKILLPFLEQS | 27

Target: CaBem1-D1
Experiment: as above
Method in brief: as §1

Binder | SPOT peptide array binding signal intensity
KRNRLKILLPFLEQS | ≤ 0

Target: CaBzz1-D1
Experiment: as above
Method in brief: as §1

Binder | SPOT peptide array binding signal intensity
KRNRLKILLPFLEQS | 5

Target: CaBzz1-D2
Experiment: as above
Method in brief: as §1

Binder | SPOT peptide array binding signal intensity
KRNRLKILLPFLEQS | 66.8

Target: CaCyk3
Experiment: as above
Method in brief: as §1

Binder | SPOT peptide array binding signal intensity
KRNRLKILLPFLEQS | 3

Target: CaFus1
Experiment: as above
Method in brief: as §1

Binder | SPOT peptide array binding signal intensity
KRNRLKILLPFLEQS | 4760

Target: CaHof1
Experiment: as above
Method in brief: as §1

Binder | SPOT peptide array binding signal intensity
KRNRLKILLPFLEQS | 0.5

Target: CaHse1
Experiment: as above
Method in brief: as §1

Binder | SPOT peptide array binding signal intensity
KRNRLKILLPFLEQS | 57.2

Target: CaLsb1
Experiment: as above
Method in brief: as §1

Binder | SPOT peptide array binding signal intensity
KRNRLKILLPFLEQS | 9.75

Target: CaLsb4
Experiment: as above
Method in brief: as §1

Binder | SPOT peptide array binding signal intensity
KRNRLKILLPFLEQS | 21

Target: CaMyo5
Experiment: as above
Method in brief: as §1

Binder | SPOT peptide array binding signal intensity
KRNRLKILLPFLEQS | 3

Target: CaNbp2
Experiment: as above
Method in brief: as §1

Binder | SPOT peptide array binding signal intensity
KRNRLKILLPFLEQS | 742

Target: CaRvs167
Experiment: as above
Method in brief: as §1

Binder | SPOT peptide array binding signal intensity
KRNRLKILLPFLEQS | 61.5

Target: CaRvs167-3
Experiment: as above
Method in brief: as §1

Binder | SPOT peptide array binding signal intensity
KRNRLKILLPFLEQS | 828

Target: CaSho1
Experiment: as above
Method in brief: as §1

Binder | SPOT peptide array binding signal intensity
KRNRLKILLPFLEQS | 1220

Target: CaSla1-D1-D2
Experiment: as above
Method in brief: as §1

Binder | SPOT peptide array binding signal intensity
KRNRLKILLPFLEQS | 5

Target: CaSla1-D3
Experiment: as above
Method in brief: as §1

Binder | SPOT peptide array binding signal intensity
KRNRLKILLPFLEQS | 136

Target: ScAbp1
Experiment: as above
Method in brief: as §1

Binder | SPOT peptide array binding signal intensity
KRNRLKILLPFLEQS | 54

Target: ScBbc1
Experiment: as above
Method in brief: as §1

Binder | SPOT peptide array binding signal intensity
KRNRLKILLPFLEQS | 2.5

Target: ScBem1-D1
Experiment: as above
Method in brief: as §1

Binder | SPOT peptide array binding signal intensity
KRNRLKILLPFLEQS | 74

Target: ScBzz1-D1
Experiment: as above
Method in brief: as §1

Binder | SPOT peptide array binding signal intensity
KRNRLKILLPFLEQS | 20.5

Target: ScBzz1-D2
Experiment: as above
Method in brief: as §1

Binder | SPOT peptide array binding signal intensity
KRNRLKILLPFLEQS | 53

Target: ScCyk3
Experiment: as above
Method in brief: as §1

Binder | SPOT peptide array binding signal intensity
KRNRLKILLPFLEQS | 102

Target: ScFus1
Experiment: as above
Method in brief: as §1

Binder | SPOT peptide array binding signal intensity
KRNRLKILLPFLEQS | 1980

Target: ScHof1
Experiment: as above
Method in brief: as §1

Binder | SPOT peptide array binding signal intensity
KRNRLKILLPFLEQS | 1.5

Target: ScHse1
Experiment: as above
Method in brief: as §1

Binder | SPOT peptide array binding signal intensity
KRNRLKILLPFLEQS | 2110

Target: ScLsb1
Experiment: as above
Method in brief: as §1

Binder | SPOT peptide array binding signal intensity
KRNRLKILLPFLEQS | 3

Target: ScLsb2
Experiment: as above
Method in brief: as §1

Binder | SPOT peptide array binding signal intensity
KRNRLKILLPFLEQS | 5

Target: ScLsb3
Experiment: as above
Method in brief: as §1

Binder | SPOT peptide array binding signal intensity
KRNRLKILLPFLEQS | 145

Target: ScLsb4
Experiment: as above
Method in brief: as §1

Binder | SPOT peptide array binding signal intensity
KRNRLKILLPFLEQS | 9.5

Target: ScMyo3
Experiment: as above
Method in brief: as §1

Binder | SPOT peptide array binding signal intensity
KRNRLKILLPFLEQS | 2.5

Target: ScMyo5
Experiment: as above
Method in brief: as §1

Binder | SPOT peptide array binding signal intensity
KRNRLKILLPFLEQS | 2.25

Target: ScNbp2
Experiment: as above
Method in brief: as §1

Binder | SPOT peptide array binding signal intensity
KRNRLKILLPFLEQS | 130

Target: ScPex13
Experiment: as above
Method in brief: as §1

Binder | SPOT peptide array binding signal intensity
KRNRLKILLPFLEQS | 0.25

Target: ScRvs167
Experiment: as above
Method in brief: as §1

Binder | SPOT peptide array binding signal intensity
KRNRLKILLPFLEQS | 18.2

Target: ScSho1
Experiment: as above
Method in brief: as §1

Binder | SPOT peptide array binding signal intensity
KRNRLKILLPFLEQS | 1290

Target: ScSla1-D1-D2
Experiment: as above
Method in brief: as §1

Binder | SPOT peptide array binding signal intensity
KRNRLKILLPFLEQS | 122

Target: ScSla1-D3
Experiment: as above
Method in brief: as §1

Binder | SPOT peptide array binding signal intensity
KRNRLKILLPFLEQS | 3.25

Target: SpAbp1-D1
Experiment: as above
Method in brief: as §1

Binder | SPOT peptide array binding signal intensity
KRNRLKILLPFLEQS | 114

Target: SpBbc1
Experiment: as above
Method in brief: as §1

Binder | SPOT peptide array binding signal intensity
KRNRLKILLPFLEQS | 1.5

Target: SpBzz1-D1
Experiment: as above
Method in brief: as §1

Binder | SPOT peptide array binding signal intensity
KRNRLKILLPFLEQS | 90

Target: SpBzz1-D2
Experiment: as above
Method in brief: as §1

Binder | SPOT peptide array binding signal intensity
KRNRLKILLPFLEQS | ≤ 0
EAEEAAPQLPSRSSA | ≤ 0

Target: SpCyk3
Experiment: as above
Method in brief: as §1

Binder | SPOT peptide array binding signal intensity
KRNRLKILLPFLEQS | 3
EAEEAAPQLPSRSSA | 1

Target: SpHof1
Experiment: as above
Method in brief: as §1

Binder | SPOT peptide array binding signal intensity
KRNRLKILLPFLEQS | 142
EAEEAAPQLPSRSSA | 0.5

Target: SpHof1-2
Experiment: as above
Method in brief: as §1

Binder | SPOT peptide array binding signal intensity
KRNRLKILLPFLEQS | 14
EAEEAAPQLPSRSSA | 3.5

Target: SpHof1-3
Experiment: as above
Method in brief: as §1

Binder | SPOT peptide array binding signal intensity
KRNRLKILLPFLEQS | 624
EAEEAAPQLPSRSSA | 1

Target: SpHse1
Experiment: as above
Method in brief: as §1

Binder | SPOT peptide array binding signal intensity
KRNRLKILLPFLEQS | 1780
EAEEAAPQLPSRSSA | 0.5

Target: SpLsb1
Experiment: as above
Method in brief: as §1

Binder | SPOT peptide array binding signal intensity
KRNRLKILLPFLEQS | 1.5
EAEEAAPQLPSRSSA | 4.25

Target: SpLsb4
Experiment: as above
Method in brief: as §1

Binder | SPOT peptide array binding signal intensity
KRNRLKILLPFLEQS | 56
EAEEAAPQLPSRSSA | 6420

Target: SpMyo1
Experiment: as above
Method in brief: as §1

Binder | SPOT peptide array binding signal intensity
KRNRLKILLPFLEQS | 5.5
EAEEAAPQLPSRSSA | ≤ 0

Target: SpNbp2
Experiment: as above
Method in brief: as §1

Binder | SPOT peptide array binding signal intensity
KRNRLKILLPFLEQS | 443
EAEEAAPQLPSRSSA | ≤ 0

Target: SpPex13
Experiment: as above
Method in brief: as §1

Binder | SPOT peptide array binding signal intensity
KRNRLKILLPFLEQS | 21
EAEEAAPQLPSRSSA | 0.5

Target: SpRvs167
Experiment: as above
Method in brief: as §1

Binder | SPOT peptide array binding signal intensity
KRNRLKILLPFLEQS | 7.5
EAEEAAPQLPSRSSA | 2390

Target: SpSla1-D1-D2
Experiment: as above
Method in brief: as §1

Binder | SPOT peptide array binding signal intensity
KRNRLKILLPFLEQS | ≤ 0
EAEEAAPQLPSRSSA | 2

Target: SpSla1-D3
Experiment: as above
Method in brief: as §1

Binder | SPOT peptide array binding signal intensity
KRNRLKILLPFLEQS | 11
EAEEAAPQLPSRSSA | 1
